Test [1] relates to MILI (PIWIL2) piRISC loaded with L1MC piRNA (26 nt). The test is described as follows: pre-steady-state target cleavage rate (min^-1); guide: L1MC piRNA 5'p-UAACUAAAUACUAUGCAAGCUGUAGG; higher = faster piRNA-guided slicing of the target. The method, boiled down: (§1)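 The pre-steady-state cleavage rate was calculated from a burst-and-steady-state fit. Data came from Cleave-'n-Seq, in which […] transcribed, DNA-blocked target RNA library was mixed with 1 nM active affinity-purified piRISC carrying one synthetic guide, with or without 500 nM GTSF1 partner protein, in HEPES–potassium acetate buffer at 33 °C for 0–8 or 0–960 min. Uncleaved targets were sequenced and normalised to depth and to weakly complementary targets, three trials were pooled, and k3 was capped at 0.0001 min^-1.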

Test [2] concerns EfPiwi piRISC loaded with L1MC piRNA (26 nt). The test is described as follows: pre-steady-state target cleavage rate (min^-1); auxiliary factor: 500 nM Ephydatia muelleri Gtsf1; guide: L1MC piRNA 5'p-UAACUAAAUACUAUGCAAGCUGUAGG; MIWI and MILI are mouse PIWI proteins and EfPiwi is from a freshwater sponge; tags in brackets are library labels; higher = faster piRNA-guided slicing of the target. In short, it runs like this: as §1
[3] abbreviates: auxiliary factor: 500 nM mouse GTSF1.
[4] abbreviates: auxiliary factor: none (no GTSF1).

± gives the standard deviation.

Regarding “UCCUCCUACAGCUUGCAUAGUAUUUAGUUU [g2:g26:cont:t1U]”, the “pre-steady-state target cleavage rate” value in test [1] (setting [3]) turned out to be 0.35 ± 0.02; in test [1] (setting [4]), 0.0339 ± 0.0087; in test [2], 0.265 ± 0.062.

With UCCUGCUACAGCUUGCAUAGGUAUUUAGUUA, the “pre-steady-state target cleavage rate” value in test [1] (setting [3]) was 0.00815 ± 0.0047; in test [1] (setting [4]), 0.00421 ± 0.0024; in test [2] it was 0.00304 ± 0.0019.

Consider UCCUGGAUCAGCAUGCAUAGUAAUUAGUUA, for which the results for the “pre-steady-state target cleavage rate” value in test [1] (setting [3]), in test [1] (setting [4]) and in test [2] were 0.181 ± 0.025, 0.00637 ± 0.0027 and 0.00437 ± 0.0016, respectively.

For the sequence UCCUGGAUCAGCUUGCAAAGUUUUUAGUUA, the “pre-steady-state target cleavage rate” value amounted to 0.00906 ± 0.0052 in test [1] (setting [3]), 0.0042 ± 0.0022 in test [1] (setting [4]) and 0.00491 ± 0.0036 in test [2].

Regarding UCCUGGAACAGCUCGCAUAGUAUUUAGUUA, the “pre-steady-state target cleavage rate” value came out at 0.256 ± 0.012 in test [1] (setting [3]), 0.00773 ± 0.0031 in test [1] (setting [4]) and 0.0171 ± 0.0048 in test [2].

As to UCCUGGUACAGCUUGCAAGUAUUUAGUUA, the “pre-steady-state target cleavage rate” value was found to be 0.113 ± 0.014 in test [1] (setting [3]), 0.00636 ± 0.0022 in test [1] (setting [4]) and 0.00546 ± 0.0031 in test [2].

For the sequence UCCUGCUACAGCAUGCAUAGUUUUUAGUUA, the “pre-steady-state target cleavage rate” value in test [1] (setting [3]) amounted to 0.114 ± 0.019; in test [1] (setting [4]), 0.00396 ± 0.0036; in test [2] it was 0.00363 ± 0.0018.

In the case of UCCUCCUACAGCUUGCCAUAGUAUUUAGUUA, the entries for the “pre-steady-state target cleavage rate” value in test [1] (setting [3]), in test [1] (setting [4]) and in test [2] were 0.173 ± 0.026, 0.00264 ± 0.0026 and 0.00595 ± 0.0024, respectively.

UCCUGGAUGAGCUUGCAUAGUAUGUAGUUA: the “pre-steady-state target cleavage rate” value in test [1] (setting [3]) was found to be 0.162 ± 0.033; in test [1] (setting [4]), 0.0043 ± 0.003; in test [2], 0.0135 ± 0.0044.

As for UCCUGGAACAGCAUGCAUUGUAUUUAGUUA, the “pre-steady-state target cleavage rate” value in test [1] (setting [3]) was 0.204 ± 0.016; in test [1] (setting [4]), 0.00901 ± 0.0024; in test [2] it was 0.00504 ± 0.002.

Take UCCUCCUACAGCUAGCAUAGUUUUUAGUUA: the “pre-steady-state target cleavage rate” value in test [1] (setting [3]) came out at 0.0658 ± 0.011; in test [1] (setting [4]), 0.00299 ± 0.0026; in test [2] it was 0.00442 ± 0.0017.

In the case of UCCUGGAUGUGCUUGCAUAGUAUUUGGUUA, the “pre-steady-state target cleavage rate” value was 0.131 ± 0.013 in test [1] (setting [3]), 0.01 ± 0.0034 in test [1] (setting [4]) and 0.00579 ± 0.003 in test [2].

For the sequence UCCUCCUUCAGCUUGCAUAGUAUUUAGAUA, the “pre-steady-state target cleavage rate” value in test [1] (setting [3]) is 0.157 ± 0.022; in test [1] (setting [4]), 0.00242 ± 0.0024; in test [2] it was 0.00476 ± 0.0027.

Take UCCUGGUACACCUUGCUUAGUAUUUAGUUA: the results for the “pre-steady-state target cleavage rate” value in test [1] (setting [3]), in test [1] (setting [4]) and in test [2] were 0.134 ± 0.024, 0.0117 ± 0.0037 and 0.00384 ± 0.0027, respectively.

On to UCCUGCUACUCCUUGCAUAGUAUUUAGUUA, for which the “pre-steady-state target cleavage rate” value in test [1] (setting [3]) turned out to be 0.262 ± 0.015; in test [1] (setting [4]), 0.0091 ± 0.0024; in test [2] it was 0.0106 ± 0.004.

For the sequence UCCUGCUACAGCUUGCUAGUAUUUAGUUA, the “pre-steady-state target cleavage rate” value in test [1] (setting [3]) came to 0.0195 ± 0.0079; in test [1] (setting [4]) it was 0.00519 ± 0.002; in test [2], 0.00473 ± 0.0031.

With UCCUGGUACAGCUUGCAUAGUACUUAGUUA, the “pre-steady-state target cleavage rate” value in test [1] (setting [3]) is 0.187 ± 0.029; in test [1] (setting [4]), 0.00401 ± 0.0032; in test [2], 0.00275 ± 0.0022.

As to UCCUGCUACAGCAUUGCAUAGUAUUUAGUUA, the results for the “pre-steady-state target cleavage rate” value in test [1] (setting [3]), in test [1] (setting [4]) and in test [2] were 0.286 ± 0.02, 0.0108 ± 0.0036 and 0.00946 ± 0.0029, respectively.

As to UCCUGGAUCAGCUUGCUUACUAUUUAGUUA, the “pre-steady-state target cleavage rate” value in test [1] (setting [3]) worked out at 0.0672 ± 0.0086; in test [1] (setting [4]), 0.00436 ± 0.0022; in test [2], 0.0032 ± 0.0024.

Consider UCCUGCUUCAGCUUGCAUAGUAUUUAGUAA, for which the “pre-steady-state target cleavage rate” value in test [1] (setting [3]) was 0.224 ± 0.025; in test [1] (setting [4]), 0.00397 ± 0.002; in test [2], 0.00811 ± 0.0033.

As for UCCUCGUACAGCUUGCAUAGUAUUUAGUUA, the “pre-steady-state target cleavage rate” value was found to be 0.32 ± 0.015 in test [1] (setting [3]), 0.0108 ± 0.0022 in test [1] (setting [4]) and 0.163 ± 0.036 in test [2].

Take UCCUGGAUGUGCUUCGCAUAGUAUUUAGUUA: the figures for the “pre-steady-state target cleavage rate” value in test [1] (setting [3]), in test [1] (setting [4]) and in test [2] were 0.155 ± 0.023, 0.00505 ± 0.0021 and 0.0132 ± 0.0048, respectively.

As to UCCUCCUACUCCUUGCAUAGUAUUUAGUUA, the results for the “pre-steady-state target cleavage rate” value in test [1] (setting [3]), in test [1] (setting [4]) and in test [2] were 0.261 ± 0.021, 0.0087 ± 0.0018 and 0.165 ± 0.046, respectively.

Take UCCUGCUACAGCUUGCAUAGUAUUUUGUUA: the “pre-steady-state target cleavage rate” value in test [1] (setting [3]) amounted to 0.168 ± 0.025; in test [1] (setting [4]), 0.00464 ± 0.0019; in test [2], 0.00916 ± 0.0029.

UCCUGGAACAGCUUGCAUAGUGUUUAGUUA: the “pre-steady-state target cleavage rate” value in test [1] (setting [3]) amounted to 0.146 ± 0.018; in test [1] (setting [4]), 0.00335 ± 0.0028; in test [2], 0.0084 ± 0.0024.

(Values after the supplement of paper PMC10338343.)
